Several values for one entry are separate records, joined by “and”; a condition that tells them apart may be missing. Equal values may be shown once. A number with no mark means an inactive call. Results filed as inconclusive are left out. Activity calls are given as the source filed them. Unless noted, calls follow the shape of the dose curve; as a rule, active = well fitted curve in the direction sought with a large enough effect; inconclusive = small, poorly fitted or top-dose-only effect, or another doubt; inactive = no such curve, though single readings can be large; an effect the other way counts as inactive or inconclusive.

In assay [1] the target is Cytochrome P450 3A4 (Homo sapiens) (UniProt P08684). The assay is described as follows: qHTS Assay for Inhibitors and Substrates of Cytochrome P450 3A4 (AID 884). Also: series mostly up to about 57 µM; % is scaled to controls: 0 for no effect and ±100 for the full control effect; nearly all actives have a fitted effect of over 50% in size. The method in brief:
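Luminescent readout of luciferin produced by CYP3A4 (20 nM) dealkylation of Luciferin-PPXE, 25 uM (its KM). NADPH-driven reaction ran 60 min at RT after 10 min compound preincubation; data scaled to 57 uM ketoconazole as 100% inhibition.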

Assay [2] is described as follows: Cell Viability - LYMP2-001 (AID 921). Also: nearly all actives have a fitted effect of over 70% in size. Also: potency is read from the fitted curve at half-maximal effect. The method in brief:
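A lymphoblastoid cell line of human origin was treated with library compounds across a concentration series for 24 hours, and viable cell number was estimated from ATP-driven luciferase light output. Hill modeling gave AC50.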

Assay [3] can be described thus: MultiTox-Fluor Cytotoxicity Assay - LYMP1-002 - Dead Cells (AID 960). Also: nearly all actives have a fitted effect of over 60% in size. Also: potency is read from the fitted curve at half-maximal effect. A digest of the protocol: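 Dead-cell fluorescence (Ex/Em 485/520) after 16 h compound exposure at 37 C of LYMP1-002 lymphoblastoid cells in complete medium; AC50 by Hill equation, with data scaled between DMSO and 15 uM tetraoctylammonium bromide.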
Assay [4] is described as follows: Cell Viability - LYMP1-003 - Assay at 40 hr (AID 964). Also: nearly all actives have a fitted effect of over 60% in size. Also: potency is read from the fitted curve at half-maximal effect. The method in brief:
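Viability is taken as cellular ATP, read by CellTiter-Glo luminescence after 40 h of compound exposure at 37 C. Cells: human lymphoblastoid line LYMP1-003 at 2500/well; AC50 values derived by Hill-equation fitting of concentration-response data.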

A short description of assay [5]: Cell Viability - LYMP2-013 (AID 970). Also: nearly all actives have a fitted effect of over 55% in size. Also: potency is read from the fitted curve at half-maximal effect. The method in brief:
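qHTS cytotoxicity: ATP-dependent luminescence (CellTiter-Glo, 30 min room temperature) read after 24 h compound exposure at 37 C of 2500 LYMP2-013 lymphoblastoid cells per well. Concentration-response fitted with Hill equation to give AC50.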

Assay [6] in a line: Cell Viability - LYMP2-006 (AID 978). Also: nearly all actives have a fitted effect of over 60% in size. Also: potency is read from the fitted curve at half-maximal effect. A digest of the protocol: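 In this cytotoxicity screen, the human lymphoblastoid line grew in complete medium with test compounds for 24 hr at 37 C. Cellular ATP served as the viability signal.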
A short description of assay [7]: Cell Viability - LYMP2-008 (AID 980). Also: nearly all actives have a fitted effect of over 60% in size. Also: potency is read from the fitted curve at half-maximal effect. The method in brief: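 Cytotoxicity determined from ATP-dependent luciferase luminescence (CellTiter-Glo) following 24 h compound exposure of human lymphoblastoid LYMP2-008 cells at 37 C. Concentration-response data fitted to the Hill equation to give AC50.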
A short description of assay [8]: Cell Viability - LYMP2-010 (AID 981). Also: nearly all actives have a fitted effect of over 55% in size. Also: potency is read from the fitted curve at half-maximal effect. A digest of the protocol:
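CellTiter-Glo ATP luminescence measured cytotoxicity after 24 h compound exposure at 37 C. LYMP2-010 cells were seeded at 2500/well, with tetraoctylammonium bromide as control; concentration-response curves gave AC50 values by the Hill equation.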

Assay [9] is described as follows: Cell Viability - LYMP2-016 (AID 984). Also: nearly all actives have a fitted effect of over 55% in size. Also: potency is read from the fitted curve at half-maximal effect. A digest of the protocol:
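Concentration-dependent ATP depletion measured in LYMP2-016 lymphoblastoid cells, 24 h, 37 C; luciferase-based luminescent detection; Hill-equation AC50.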

The nature of assay [10]: Cell Viability - LYMP2-018 (AID 985). Also: nearly all actives have a fitted effect of over 50% in size. Also: potency is read from the fitted curve at half-maximal effect. The method in brief:
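Viability read as CellTiter-Glo luminescence (cellular ATP) after 24 hr compound exposure at 37 C of 2500 LYMP2-018 lymphoblastoid cells/well, pre-plated 5 hr. Hill-equation modelling gave AC50.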

The nature of assay [11]: Cell Viability - LYMP2-020 (AID 986). Also: nearly all actives have a fitted effect of over 55% in size. Also: potency is read from the fitted curve at half-maximal effect. A digest of the protocol:
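Cytotoxicity in qHTS format: luminescent ATP readout from CellTiter-Glo after 24 h compound exposure at 37 C in complete medium. LYMP2-020 lymphoblastoid cells were seeded at 2500/well; concentration-response data fitted to the Hill equation for AC50.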

Assay [12] in a line: Cell Viability - LYMP2-022 (AID 987). Also: nearly all actives have a fitted effect of over 55% in size. Also: potency is read from the fitted curve at half-maximal effect. The method in brief:
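Cytotoxicity read as decreased cellular ATP (CellTiter-Glo luminescence, 30 min room temperature) after 24 hours compound exposure of 2500 lymphoblastoid LYMP2-022 cells/well at 37 C. Concentration-response data fitted with standard Hill equation for AC50.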

A short description of assay [13]: Cell Viability - LYMP2-024 (AID 988). Also: nearly all actives have a fitted effect of over 60% in size. Also: potency is read from the fitted curve at half-maximal effect. The method in brief:
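Cytotoxicity was taken as a decrease in ATP (CellTiter-Glo luminescence) after 24 hr compound exposure at 37 C of LYMP2-024 lymphoblastoid cells, 2500 cells/well. Concentration-response data were fitted to the Hill equation to give AC50.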

Assay [14] can be described thus: Cell Viability - LYMP1-002 - Assay at 40 hr (AID 994). Also: nearly all actives have a fitted effect of over 60% in size. Also: potency is read from the fitted curve at half-maximal effect. The method in brief: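 Cytotoxicity was read as loss of cellular ATP (CellTiter-Glo luminescence) after 40 hr compound exposure at 37 C of 2500 LYMP1-002 lymphoblastoid cells per well. Concentration-response data were fitted with the standard Hill equation to give AC50.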
Assay [15] concerns the target Thyroid hormone receptor beta (Homo sapiens) (UniProt P10828). The assay is described as follows: qHTS assay for small molecule agonists of thyroid hormone receptor beta signaling (AID 588545; calls by dose curve). A digest of the protocol: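 In this cell-based screen, titrated compounds act on HEK 293 cells held in medium with 2% charcoal/dextran FBS, NEAA and pyruvate for 18 hrs at 37 C. Responses are expressed relative to T3 (10 nM) as 100% and basal DMSO as 0%.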
Background: Quantitative high-throughput screening tests each substance at several concentrations.

The target is the same in assay [16]. In words: qHTS assay for small molecule antagonists of thyroid hormone receptor beta signaling (AID 588547; active = well fitted inhibition curve with a large enough effect in the signal ratio, with a control signal flat, not every such curve was filed as active; the % refers to the signal ratio;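 also: cells stimulated with 0.4 nM T3 agonist during compound exposure; series mostly up to about 77 µM; % is scaled to controls: 0 for no effect and ±100 for the full control effect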). Particulars: TR-UAS-bla HEK293, beta-lactamase ratio, antagonist mode, 18 h. A digest of the protocol:
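TR-UAS-bla GripTite HEK293 cells in 2% charcoal/dextran FBS medium; compounds 0.59 nM to 92 uM with T3 at 0.4nM final, 18 h at 37 C. Beta-lactamase read by CCF4 fluorescence (460/530 nm); Hill fits gave IC50 and efficacy.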

Assay [17] can be described thus: qHTS assay for small molecule activators of the nuclear factor-kappa B (NF-kB) signaling pathway (AID 651749; active = well fitted activation curve with a large enough effect in the signal ratio; the % refers to the signal ratio; also: series mostly up to about 77 µM; % of control where 0% means no effect). Particulars: NF-kB-bla ME-180 cells, beta-lactamase FRET ratio, 16 h; stronger effect = higher value. The method in brief:
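In this qHTS format, compounds acting as activators increase NF-kB-driven beta-lactamase in ME-180 cells, measured as disrupted FRET after 16 hr exposure at 37C and 5% CO2.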

In assay [18] the target is Nuclear receptor subfamily 1 group I member 2 (Rattus norvegicus) (UniProt Q9R1A7). In words: qHTS assay for small molecule activators of the rat pregnane X receptor (rPXR) signaling pathway (AID 651751; call rule not given here; also: 0% is about no effect). As to conditions: rPXR reporter cells, luciferase (One-Glo), 24 h.
Nuclear receptor subfamily 1 group I member 2 (Rattus norvegicus), sequence (Q9R1A7 whole entry, looked up): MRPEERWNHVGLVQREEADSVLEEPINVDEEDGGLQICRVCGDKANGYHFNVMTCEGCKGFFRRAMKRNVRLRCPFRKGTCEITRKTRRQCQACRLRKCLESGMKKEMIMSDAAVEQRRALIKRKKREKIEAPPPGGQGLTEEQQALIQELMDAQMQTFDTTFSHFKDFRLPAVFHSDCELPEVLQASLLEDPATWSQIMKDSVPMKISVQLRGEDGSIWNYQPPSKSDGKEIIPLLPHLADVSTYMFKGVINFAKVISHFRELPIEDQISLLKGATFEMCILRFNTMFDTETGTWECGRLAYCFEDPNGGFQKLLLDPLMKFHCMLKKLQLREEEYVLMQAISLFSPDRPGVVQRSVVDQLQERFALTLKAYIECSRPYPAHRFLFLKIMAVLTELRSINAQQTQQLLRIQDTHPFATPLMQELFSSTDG
Assay [19] is described as follows: Cell Viability - Jurkat (AID 426;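 active = dose-dependent loss of cell ATP signal giving a full or clear fitted curve, ranked by lower potency value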;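 also: potency is read from the fitted curve at half-maximal effect; cells exposed to compound for 40 hours at 37 °C before ATP read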). Particulars: qHTS. The method in brief: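 Cytotoxicity taken as drop in cellular ATP (CellTiter-Glo luminescence, 20 min room temperature) after 40 hr, 37C treatment of 5000 Jurkat Clone E6-1 cells per well; concentration-response fitted with Hill equation for AC50.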
In assay [20] the target is Retinoic acid receptor RXR-alpha (Homo sapiens) (UniProt P19793). In words: qHTS assay for small molecule antagonists of retinoid X receptor alpha signaling (AID 588546; active = well fitted inhibition curve with a large enough effect in the signal ratio, with a control signal flat, not every such curve was filed as active; the % refers to the signal ratio; also: % is scaled to controls: 0 for no effect and ±100 for the full control effect). As to conditions: HEK293T RXRa-UAS-bla, beta-lactamase ratio, antagonist mode. The method in brief: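 Beta-lactamase reporter inhibition, read as CCF4 fluorescence ratio (ex 405, em 460/530 nm) after 2 h at RT. HEK293T UAS-bla cells, 2500/well, were stimulated with 9-cis-RA at 500 or 100 nM final alongside test compound for 18 h at 37 C.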
Retinoic acid receptor RXR-alpha (Homo sapiens), sequence (P19793 whole entry, looked up): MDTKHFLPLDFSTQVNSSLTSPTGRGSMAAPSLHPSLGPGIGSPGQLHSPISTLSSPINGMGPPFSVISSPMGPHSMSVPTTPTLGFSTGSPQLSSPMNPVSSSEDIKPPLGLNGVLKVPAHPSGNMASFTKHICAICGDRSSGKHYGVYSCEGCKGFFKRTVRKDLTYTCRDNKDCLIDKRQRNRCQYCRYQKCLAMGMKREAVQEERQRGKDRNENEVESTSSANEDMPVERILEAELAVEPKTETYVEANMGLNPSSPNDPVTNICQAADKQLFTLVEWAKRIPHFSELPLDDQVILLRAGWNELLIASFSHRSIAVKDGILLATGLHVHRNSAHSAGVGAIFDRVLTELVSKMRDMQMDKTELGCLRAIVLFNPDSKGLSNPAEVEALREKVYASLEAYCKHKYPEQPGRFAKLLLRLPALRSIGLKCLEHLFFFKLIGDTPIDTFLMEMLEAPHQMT

Cytochrome P450 3A4 (Homo sapiens), sequence (P08684 whole entry, looked up): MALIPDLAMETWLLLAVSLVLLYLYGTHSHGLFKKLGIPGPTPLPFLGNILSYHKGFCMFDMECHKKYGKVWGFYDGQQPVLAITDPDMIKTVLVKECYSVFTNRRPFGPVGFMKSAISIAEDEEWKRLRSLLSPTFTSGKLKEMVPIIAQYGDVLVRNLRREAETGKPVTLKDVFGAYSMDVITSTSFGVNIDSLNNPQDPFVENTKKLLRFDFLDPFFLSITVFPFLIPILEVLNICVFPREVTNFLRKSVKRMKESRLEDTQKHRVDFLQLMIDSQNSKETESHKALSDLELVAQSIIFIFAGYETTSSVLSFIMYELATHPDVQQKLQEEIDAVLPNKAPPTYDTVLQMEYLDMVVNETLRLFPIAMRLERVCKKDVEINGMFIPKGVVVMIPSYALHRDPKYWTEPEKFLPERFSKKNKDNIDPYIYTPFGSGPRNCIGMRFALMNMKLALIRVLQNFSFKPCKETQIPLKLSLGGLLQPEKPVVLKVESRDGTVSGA
Thyroid hormone receptor beta (Homo sapiens), sequence (P10828 whole entry, looked up): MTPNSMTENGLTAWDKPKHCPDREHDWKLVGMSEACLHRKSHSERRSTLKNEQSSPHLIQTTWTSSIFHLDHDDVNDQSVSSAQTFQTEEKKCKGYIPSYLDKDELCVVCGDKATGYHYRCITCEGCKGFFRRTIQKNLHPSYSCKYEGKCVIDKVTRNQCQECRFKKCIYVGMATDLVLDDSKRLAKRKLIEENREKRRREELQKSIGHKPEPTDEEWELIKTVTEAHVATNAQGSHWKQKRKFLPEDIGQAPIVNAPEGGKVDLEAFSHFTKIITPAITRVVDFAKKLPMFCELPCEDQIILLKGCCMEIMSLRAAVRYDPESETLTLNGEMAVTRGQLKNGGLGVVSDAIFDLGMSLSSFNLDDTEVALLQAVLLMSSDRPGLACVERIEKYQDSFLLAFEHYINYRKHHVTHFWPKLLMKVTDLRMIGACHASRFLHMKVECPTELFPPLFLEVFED

For the molecule `O=Cc1ccc(Cl)c(Cl)c1`, the Potency entry in [1], in assay [2], in assay [3], in assay [4], in assay [5] and in [6] was “inactive” each time. Further, the Potency result in assay [7], in assay [8], in assay [9], in assay [10], in assay [11] and in assay [12] was “inactive” in each case. For the same molecule, the Potency entry in assay [13] and in assay [14] was “inactive” throughout. The outcome in assay [15] was inactive. Besides, in assay [16], the activity change % (negative = inhibition) was 11%. The activation in assay [17] was -0.954%. Further, in [18], the max response is -0.904%.
`CC(=O)Nc1ccc(C(=O)CCl)cc1`: the Potency is 2.44 µM (active) in assay [19]; 3.98 µM (active) in assay [2]; 15.8 µM (active) in assay [3]; 39.8 µM (active) in assay [4]; 6.31 µM (active) in assay [5]; 10 µM (active) in assay [6]. Also, the Potency in assay [7] was 6.31 µM (active); in assay [8], 3.98 µM (active); in assay [9], 7.94 µM (active); in assay [10] it was 7.94 µM (active); in assay [11], 5.01 µM (active); in assay [12], 3.98 µM (active). Also, the Potency in [13] was 3.16 µM (active); in assay [14], 39.8 µM (active). Also, in [1], the Potency entry is “inactive”. Besides, in assay [17], the activation was -3.62%.
As for `C=C(C)c1ccccc1`, in [19], the Potency was above 92 µM. Moreover, the Potency entry in [2], in assay [3], in assay [4], in assay [5], in [6] and in [7] was “inactive” each time. In addition, the Potency entry in assay [8], in assay [9], in [10], in [11], in assay [12] and in assay [13] was “inactive” in each case. In addition, the Potency entry in assay [14] is “inactive”. Also, the results for the max response in assay [20] and in assay [18] were -3.16% and 0.462%, respectively. The activity change % (negative = inhibition) in assay [16] was 2.47%. For the same molecule, the activation in assay [17] was 1.11%.
For `ClC1=C(Cl)C(Cl)(Cl)C(Cl)=C1Cl`, in assay [19], the Potency is 1.88 µM (active). In addition, the Potency entry in assay [1], in assay [3], in [4] and in [14] was “inactive” throughout. Moreover, the call in assay [15] was inactive. For the same molecule, the max response in assay [20] was -8.53% and -12%; in [18], 3.04% and -2.94%. The activity change % (negative = inhibition) in assay [16] was -17.2% and -1.82%. Also, the activation in assay [17] was -0.183% and -0.468%.
On to `Nc1ccc2cc3ccccc3cc2c1`, for which the Potency in assay [19] is above 92 µM. The Potency entry in assay [2], in assay [3], in assay [4], in [5], in assay [6] and in assay [7] was “inactive” in each case. The Potency entry in assay [8], in [9], in [10], in assay [11], in assay [12] and in assay [13] was “inactive” throughout. Moreover, in assay [14], the Potency result is “inactive”.
`Cc1ccc(S(=O)(=O)Oc2ccc(N=Nc3ccc(-c4ccc(N=Nc5c(O)ccc6cc(S(=O)(=O)O)cc(S(=O)(=O)O)c56)c(C)c4)cc3C)cc2)cc1`: the result in assay [15] was inactive. For the same molecule, the max response in [20] was 14.7%; in assay [18] it was -4.06%. The activity change % (negative = inhibition) in assay [16] is 6.13%. In assay [17], the activation was -0.0057%.

The values are drawn from PubChem BioAssay (NCATS).
